Assay outcomes (PubChem BioAssay)
In the library only some 3.1% were active in any assay of this set; here they are far more common.
PP5 inh: inhibitors of human protein phosphatase 5 (PP5). P53041. purified PP5c, OMFP substrate fluorescence. inhibition, % at 6.7 µM. actives 0.18% (n = 320,000). AID 1987;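 active = inhibition above the campaign's mean inhibition across all tested compounds plus 3 SD, cut at about 9.5% in these data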;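 also: 0% = DMSO only and 100% = 100 µM cantharidin control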
PP1 counter: counter-screen for PP5 inhibitors: inhibitors of human PP1-alpha. P62136. purified PP1alpha, OMFP fluorescence. actives 0.9% (n = 320,000). inhibition, % at 6.7 µM;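 active = inhibition above the mean inhibition of all tested compounds plus 3 SD, computed separately for each screening campaign, cut at about 15% in these data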
Target sequence (P62136 whole entry, looked up): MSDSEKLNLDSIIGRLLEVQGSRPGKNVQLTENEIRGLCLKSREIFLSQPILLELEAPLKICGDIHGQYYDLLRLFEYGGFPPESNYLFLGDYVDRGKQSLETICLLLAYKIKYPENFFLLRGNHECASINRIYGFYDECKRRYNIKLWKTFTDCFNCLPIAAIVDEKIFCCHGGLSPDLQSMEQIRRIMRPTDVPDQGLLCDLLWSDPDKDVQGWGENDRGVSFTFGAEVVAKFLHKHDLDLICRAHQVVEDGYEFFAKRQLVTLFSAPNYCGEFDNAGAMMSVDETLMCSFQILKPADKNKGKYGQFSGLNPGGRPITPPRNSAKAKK
Beta apoptosis: blocks beta cell apoptosis; AID 435005; protection from apoptosis, % (no concentration beside the values); actives 0.8% (n = 300,000); INS-1E cytokine-induced death, ATP luminescence, 48 h; percent of positive-control rescue, neutral wells zero;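 active = Every replicate reaches about 75%, or at least half do and their mean reaches it too, limit read from the data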;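 also: 0% = cytokine-treated negative control wells and 100% = positive control rescue; higher means more ATP so stronger rescue from cytokine killing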
CSC inhib: cancer stem cell inhibition; inhibition, % at 7.5 µM; actives 1.1% (n = 300,000); cancer stem cell-like cells viability, luminescence; in the data active = inhibition above about 75%; tested in HMLE shEcad cells
SKKanGAS inh: SKKanGAS growth inhibition; actives 1.3% (n = 300,000); inhibition, % at 7.5 µM; AID 1662; S. pyogenes SKKanGAS, kanamycin growth, BacTiter-Glo, 6 h;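 active = mean replicate score, as percent of positive control median, at least 50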;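 also: strain carries kanamycin resistance gene driven by streptokinase promoter and grows in 40 µg/ml kanamycin; loss of luminescence reflects streptokinase promoter inhibition or plain growth inhibition; 0% = median of DMSO wells and 100% = positive control at its reference dose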
PP1 inh confirm: confirmation of human PP1 phosphatase inhibitors; AID 2358; inhibition, % at 6.7 µM; purified PP1alpha, OMFP substrate fluorescence; shares compounds with PP1 counter; actives 52% (n = 1,900);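 active = mean PP1 inhibition above a set limit taken from the earlier primary screen, cut at about 15% in these data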
PP5 counter: PP5 phosphatase inhibition, counter-screen for PP1 inhibitors; shares compounds with PP1 counter; inhibition, % at 6.7 µM; purified PP5c, OMFP fluorescence; actives 4% (n = 1,900);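 active = mean PP5 inhibition over triplicate wells above about 9.5% taken from the earlier PP1 screen, limit read from the data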
The depositor's hits bear a star; · = not tested or not shown; ! = not active in a repeat.

SMILES	PP5 inh	PP1 counter	Beta apoptosis	CSC inhib	SKKanGAS inh	PP1 inh confirm	PP5 counter
NC(=O)CC(NC(=O)c1ccccc1)c1ccc(N2CCC(N3CCCC3)CC2)c([N+](=O)[O-])c1 (stereo not given)	1	-1	2	-9	-2	·	·
O=C(c1ccc(=O)[nH]c1)N(Cc1cccs1)C1(C(=O)NC2CCCC2)CCCCC1	-1	19*	-1	3	2	-4	-5
Cc1ccc(C(=O)NC2CCCCNC2=O)cc1 (stereo not given)	0	-1	-1	-7	14	·	·
Cn1c(N=NC(=O)c2ccccc2)c(O)c2ccccc21	4	-2	9	6	-2	·	·
O=S(=O)(NC(=NCc1ccccc1)c1ccccc1)c1ccccc1	3	6	0	1	-10	·	·
CC(C)(O)c1ccccc1CC[C@@H](SCC1(CC(=O)O)CC1)c1cccc(/C=C/c2ccc3ccc(Cl)cc3n2)c1	1	35*	-3	97*	105*	43*	-2
COc1cc(C(F)(F)F)nc(-c2ccccn2)n1	1	0	-2	1	4	·	·
O=C1c2cccc3c(Cl)ccc(c23)C(=O)N1O	2	38*	-9	26	-1	30*	-6
O=C(Nc1nn[nH]n1)c1cccc(Oc2ccccc2)c1	1	26*	3	2	-14	8	-3
CCn1cc(C(=O)NCc2ccco2)c(=O)c2cc(S(=O)(=O)N3CCc4ccccc4C3)ccc21	3	19*	5	42	22	18*	1
O=[N+]([O-])c1cc(Cl)ccc1NCCNc1ncc(C(F)(F)F)cc1Cl	0	-6	9	3	3	·	·
O=C(O)C1Nc2ccc(Br)cc2C2C=CCC12 (stereo not given)	2	38*	-2	-3	10	6	-2
Cc1csc2c(=O)n(CCO)c(=O)[nH]c12	2	-3	-1	-3	3	·	·
COc1cc(/C=N/NC(=O)c2cc(C3CC3)[nH]n2)ccc1O	-2	6	5	1	-6	·	·
Cc1c(/C=N/n2cnnc2)c2ccccc2n1CCOc1ccc(Cl)cc1	4	29*	7	7	9	4	-3
Cc1ccc(CSCC2Nc3ccc(C(=O)N4CCN(c5cccc(C)c5)C(C)C4)cc3NC2=O)cc1 (stereo not given)	1	19*	-5	19	8	29*	-6
CCOc1ccc(C(=O)Nc2nnc(NC(=S)Nc3ccccc3)s2)cc1	1	19*	4	22	35	33*	4
C=CCNC(=S)NNC(=O)c1ccc(OCCCC)cc1	-3	-1	-3	-8	-12	·	·
O=C(O)C1C2CCC(O2)C1C(=O)Nc1ccc(Br)cc1F (stereo not given)	66*	58*	-8	-8	0	14	21*
Cc1ccc(SCc2c(-c3ccccc3)nn(C)c2Cl)cc1	-3	-5	1	9	31	·	·
Cn1nnnc1NCc1c(F)cccc1Cl	2	-2	·	·	-1	·	·
O=S(=O)(c1ccc(Cl)cc1)N1CCN(Cc2ccc(O)c3ncccc23)CC1	3	18*	86*	89*	6	24*	-2
Cc1ccccc1Nc1ncnc(N)n1	0	-3	-7	-8	1	·	·
C#CCOCCOCCOCCNc1nc(N2CCN(C(=O)C(Cc3ccc(O)cc3)n3cc(C(N)CC(C)C)nn3)CC2)nc(N2CCN(C(=O)C(Cc3cc4ccccc4[nH]3)n3cc(C(N)C(C)CC)nn3)CC2)n1 (stereo not given)	3	20*	5	7	-5	-24	-4
Cc1ccccc1Cc1c(C)nc2c(C(=O)NCc3ccc4c(c3)OCO4)cnn2c1C	3	-7	4	-1	20	·	·
O=C(CCSCCC(=O)NCc1ccc(F)cc1)NCc1ccc(F)cc1	2	0	-7	-4	2	·	·
